The whole screen tested about 150,000 compounds, of which about 1,000 (0.67%) were called active. Rule as the data show it: active = % elongation below about 90%; inactive = the rest, inconclusive results apart. The sample as a whole holds a higher share of actives than the screen did.
Biological target: Genome polyprotein (Poliovirus type 1 (strain Mahoney)) (UniProt P03300)
Test: poliovirus RdRp elongation inhibitors, primary screen, biochemical, fluorescence polarization, total intensity (AID 588519); as to z-score: compound at 16.7 µg/mL
Conditions: poliovirus polymerase elongation, stronger effect = lower value; for % elongation: compound at 16.7 µg/mL; for z-score: measured here: FP z-score
[1] = measured here: total intensity read-out

Chain of Genome polyprotein (Poliovirus type 1 (strain Mahoney)) (P03300 1749-2209 limits assumed): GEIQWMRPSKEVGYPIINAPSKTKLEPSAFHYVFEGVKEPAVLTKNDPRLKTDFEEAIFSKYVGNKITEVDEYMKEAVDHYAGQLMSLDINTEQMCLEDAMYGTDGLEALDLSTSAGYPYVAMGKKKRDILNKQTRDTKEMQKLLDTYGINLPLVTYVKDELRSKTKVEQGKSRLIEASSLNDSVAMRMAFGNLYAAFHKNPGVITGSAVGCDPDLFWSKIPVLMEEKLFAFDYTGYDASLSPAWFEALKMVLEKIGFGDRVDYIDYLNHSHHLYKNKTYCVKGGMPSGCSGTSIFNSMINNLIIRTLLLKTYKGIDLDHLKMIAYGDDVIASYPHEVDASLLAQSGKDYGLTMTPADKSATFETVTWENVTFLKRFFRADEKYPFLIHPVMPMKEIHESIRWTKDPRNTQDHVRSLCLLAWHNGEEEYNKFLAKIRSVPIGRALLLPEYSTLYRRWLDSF

In the case of `CCOC(=O)C1=C(C)NC(=O)NC1c1c(Cl)nc2c(C)cccn2c1=O` (configuration not stated), the % elongation is reported as 104% (inactive), the z-score is reported as 0 and the % elongation [1] is reported as 109%.

In the case of `O=C(Cc1ccccc1)Nc1sc2c(c1C(=O)Nc1ccc(Br)cc1)CCC2`, the % elongation is reported as 102% (inactive), the z-score is reported as -0.1 and the % elongation [1] is reported as 106%.

With `O=C(O)CSc1ccc(S(=O)(=O)N2CCCC2)cn1` the % elongation was 105% (inactive), the z-score was 0.2 and the % elongation [1] was 99%.

With `Cc1cc(C)c2nc3nc(C)cc(C)c3c(N)c2c1` the % elongation was 90% (active), the z-score was -2.4 and the % elongation [1] was 76%.

With `COc1ccccc1NC(=O)Nc1cc(C(C)(C)C)nn1-c1ccccc1` the % elongation was 105% (inactive), the z-score was 0.5 and the % elongation [1] was 102%.

For `Cc1ccc(Cl)cc1NC(=O)C(C)n1nnc2sc(-c3ccccc3)cc2c1=O` (configuration not stated), the % elongation was 65% (active), the z-score was -6.8 and the % elongation [1] was 65%.

For `Cc1ccc2nc(-c3ccccn3)cc(C(=O)O)c2c1`, the % elongation was 103% (inactive), the z-score was 0.8 and the % elongation [1] was 100%.

With `N#Cc1c(/N=C/c2c(O)[nH]c(=O)[nH]c2=O)sc2c1CCC2` the % elongation was 110% (inactive), the z-score was 1.2 and the % elongation [1] was 130%.

`CS(=O)(=O)c1nc2ccccc2[nH]1` was tested, and the % elongation was 104% (inactive), the z-score was 0.4 and the % elongation [1] was 107%.

For `O=S(=O)(c1cc(S(=O)(=O)C(F)(F)F)c(Cl)c(S(=O)(=O)C(F)(F)F)c1)C(F)(F)F`, the % elongation was 98% (inactive), the z-score was -0.2 and the % elongation [1] was 95%.

`COC(=O)c1c(NC(=O)C(C)Oc2ccc(Cl)c(C)c2)sc(C)c1C` (configuration not stated) was tested, and the % elongation was 109% (inactive), the z-score was 0.5 and the % elongation [1] was 106%.

With `O=C(CSc1nnc(-c2c[nH]c3ccccc23)o1)NCC1CN(Cc2ccccc2)CCO1` (configuration not stated) the % elongation was 105% (inactive), the z-score was 0.1 and the % elongation [1] was 109%.

For `COc1cc(C=Nc2c(C)n(C)n(-c3ccccc3)c2=O)ccc1OC(=O)c1ccco1`, the % elongation was 104% (inactive), the z-score was 0.5 and the % elongation [1] was 102%.

With `Cc1ccccc1CN1CCCN(Cc2ccccc2)S1(=O)=O` the % elongation was 103% (inactive), the z-score was 0.1 and the % elongation [1] was 99%.

In the case of `C/C(=N\c1ccccn1)C1=C(O)c2ccccc2C1=O`, the % elongation is reported as 98% (inactive), the z-score is reported as -1 and the % elongation [1] is reported as 97%.

With `O=C(Nc1ccccc1)C(=S)Nc1ccccc1` the % elongation was 87% (active), the z-score was -1.9 and the % elongation [1] was 88%.

`CCCc1nc2c3ccccc3ncn2n1` was tested, and the % elongation was 105% (inactive), the z-score was 0.4 and the % elongation [1] was 113%.

In the case of `CS(=O)(=O)C1=NSC2=NC(=O)/C(=C\c3ccco3)C(=N)N21`, the % elongation is reported as 66% (active), the z-score is reported as -10.9 and the % elongation [1] is reported as 23%.

`CC(=O)Nc1nc2ccccc2n1Cc1ccc(C)cc1` was tested, and the % elongation was 100% (inactive), the z-score was -0.7 and the % elongation [1] was 102%.

With `O=C(O)c1ccc2nc[nH]c2c1` the % elongation was 100% (inactive), the z-score was -0.4 and the % elongation [1] was 108%.

For `Cc1c(S(=O)(=O)O)oc2c1C(=O)C(=O)c1c-2ccc2c1CCCC2(C)C`, the % elongation was 87% (active), the z-score was -1.4 and the % elongation [1] was 88%.

With `CCOC(=O)C1=C(C)NC(=O)NC1c1ccccc1` (configuration not stated) the % elongation was 101% (inactive), the z-score was -0.1 and the % elongation [1] was 102%.

In the case of `O=C(NCc1ccncc1)C1CCN(C(=O)c2cccc(Cl)c2)CC1`, the % elongation is reported as 99% (inactive), the z-score is reported as -0.2 and the % elongation [1] is reported as 102%.

For `Cc1ccc(NC2=C/C(=N/S(=O)(=O)c3ccc(F)cc3)c3ccccc3C2=O)cc1C`, the % elongation was 102% (inactive), the z-score was 0.1 and the % elongation [1] was 106%.

For `CCOC(=O)c1cnc2c(C)cc(Cl)cc2c1NCCc1ccc(OC)c(OC)c1`, the % elongation was 104% (inactive), the z-score was -0.4 and the % elongation [1] was 104%.

With `CCOC(=O)c1c(NC2=CC(=O)CCC2)sc2c1CCCCC2` the % elongation was 107% (inactive), the z-score was 0.6 and the % elongation [1] was 112%.

`O=C(CSc1ccccc1)c1ccccc1` was tested, and the % elongation was 79% (active), the z-score was -2.3 and the % elongation [1] was 75%.

In the case of `Cc1noc(C)c1CSc1nnc(-c2ccccc2Br)n1Cc1ccccc1`, the % elongation is reported as 96% (inactive), the z-score is reported as -0.6 and the % elongation [1] is reported as 102%.

For `O=S(=O)(NC1CCCCC1N1CCCCC1)c1ccc(Cl)cc1` (configuration not stated), the % elongation was 104% (inactive), the z-score was 0.2 and the % elongation [1] was 96%.

For `CC(C)(C)NC(=O)C1CCN(S(=O)(=O)c2ccccc2)CC1`, the % elongation was 101% (inactive), the z-score was 0.1 and the % elongation [1] was 103%.

For `CC(C)OC(=O)Nc1ccccc1`, the % elongation was 106% (inactive), the z-score was 0.8 and the % elongation [1] was 110%.

For `Cc1ccc(OCCn2cc(C(=O)c3ccccc3)c3ccccc32)cc1`, the % elongation was 100% (inactive), the z-score was -0.4 and the % elongation [1] was 96%.

For `CN(C)/C=N/N=C(\Cc1nc2ccccc2[nH]1)c1ccccc1`, the % elongation was 102% (inactive), the z-score was 0.2 and the % elongation [1] was 106%.

`CCc1ccccc1N1CC(c2nc3ccccc3n2CCCCOc2ccccc2)CC1=O` (configuration not stated) was tested, and the % elongation was 63% (active), the z-score was -7.7 and the % elongation [1] was 68%.

`Cc1cc(Nc2ccc(Cl)cc2)c2ccccc2n1` was tested, and the % elongation was 92% (inactive), the z-score was -1 and the % elongation [1] was 93%.

For `Fc1ccc(NC(=S)N2CCN=C2Nc2ccc(F)cc2)cc1`, the % elongation was 87% (active), the z-score was -5.7 and the % elongation [1] was 82%.

In the case of `O=C(CCc1nc(CN2CCN(S(=O)(=O)c3ccc(F)cc3)CC2)no1)N1CCCCC1`, the % elongation is reported as 109% (inactive), the z-score is reported as 0.3 and the % elongation [1] is reported as 112%.

`O=C1c2ccccc2C(=O)C1c1ccc2ccccc2c1` was tested, and the % elongation was 93% (inactive), the z-score was -1.3 and the % elongation [1] was 92%.

In the case of `CCCC(=O)Nc1ccc(C(=O)CSc2nnc(Cc3ccccc3)o2)cc1`, the % elongation is reported as 106% (inactive), the z-score is reported as 0.3 and the % elongation [1] is reported as 106%.
